# Reference: PubChem BioAssay (NCATS)
# Records with an inconclusive call do not appear. A call without a number means that no potency is given here. Unmarked numbers belong to inactive results. The source made the active and inactive calls. Calls come from the whole dose curve; as a rule, active = well fitted curve in the direction sought with a large enough effect; inconclusive = small, poorly fitted or top-dose-only effect, or another doubt; inactive = no such curve, though single readings can be large; an effect the other way counts as inactive or inconclusive.
# Columns and labels:
# [1] = target: Rap guanine nucleotide exchange factor 3 (Homo sapiens) (UniProt O95398); assay: Confirmatory qHTS for antagonist of cAMP-regulated guanine nucleotide exchange factor 3 (EPAC1) (AID 1645880); details: EPAC1 Rap1B-BODIPY-GDP exchange, fluorescence; activity, negative = inhibition: at 115 µM (top of the series); note: nearly all actives have a fitted effect of over 55% in size; note: potency is the fitted concentration of half-maximal effect
# Sequence of Rap guanine nucleotide exchange factor 3 (Homo sapiens) (O95398 whole entry, looked up): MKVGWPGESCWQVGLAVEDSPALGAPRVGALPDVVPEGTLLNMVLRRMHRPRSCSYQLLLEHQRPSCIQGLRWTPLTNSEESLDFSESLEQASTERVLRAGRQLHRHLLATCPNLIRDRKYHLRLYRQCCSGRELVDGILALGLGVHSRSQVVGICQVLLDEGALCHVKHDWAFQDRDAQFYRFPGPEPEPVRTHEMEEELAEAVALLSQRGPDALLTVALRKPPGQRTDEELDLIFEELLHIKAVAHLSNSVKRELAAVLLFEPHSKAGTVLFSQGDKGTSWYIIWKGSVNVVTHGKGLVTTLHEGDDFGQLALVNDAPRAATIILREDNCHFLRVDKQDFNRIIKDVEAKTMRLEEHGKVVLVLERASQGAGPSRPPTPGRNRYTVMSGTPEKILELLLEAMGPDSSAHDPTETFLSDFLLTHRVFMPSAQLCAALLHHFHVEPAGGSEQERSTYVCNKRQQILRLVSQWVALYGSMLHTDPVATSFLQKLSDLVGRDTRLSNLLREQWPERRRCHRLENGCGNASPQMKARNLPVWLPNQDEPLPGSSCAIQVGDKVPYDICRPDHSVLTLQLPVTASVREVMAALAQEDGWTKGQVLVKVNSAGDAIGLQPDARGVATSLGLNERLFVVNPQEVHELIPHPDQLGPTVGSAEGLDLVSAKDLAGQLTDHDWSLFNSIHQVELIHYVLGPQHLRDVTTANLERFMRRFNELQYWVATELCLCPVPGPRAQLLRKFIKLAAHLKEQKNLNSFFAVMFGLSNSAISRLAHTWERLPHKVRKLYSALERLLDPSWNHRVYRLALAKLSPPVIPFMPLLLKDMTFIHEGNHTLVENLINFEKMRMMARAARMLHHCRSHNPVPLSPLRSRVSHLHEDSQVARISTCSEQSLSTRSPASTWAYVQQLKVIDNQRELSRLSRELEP
# Outline: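 Nucleotide exchange uses 100 nM EPAC1, 250 nM RAP1B-BODIPY-GDP and 50 uM GDP, with compounds in a concentration-titration series. After 5 min at room temperature, fluorescence (480 nm ex/540 nm em) is read every 5 min for 30 min. Data are normalized to control ATA and DMSO.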
# [2] = target: Rap guanine nucleotide exchange factor 3 (Homo sapiens) (UniProt O95398); assay: Confirmatory qHTS for agonist of cAMP-regulated guanine nucleotide exchange factor 3 (EPAC1) (AID 1645881);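 note: EPAC1 catalysed release of BODIPY-GDP from Rap1B seen as fluorescence loss; nearly all actives have a fitted effect of over 75% in size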
# [3] = target: Rap guanine nucleotide exchange factor 4 (Homo sapiens) (UniProt Q8WZA2); assay: Confirmatory qHTS for agonist of cAMP-regulated guanine nucleotide exchange factor 4 (EPAC2) (AID 1645884);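 note: nucleotide exchange releases bodipy-GDP from Rap1 and this lowers its fluorescence; nearly all actives have a fitted effect of over 65% in size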; note: potency is the fitted concentration of half-maximal effect
# Sequence of Rap guanine nucleotide exchange factor 4 (Homo sapiens) (Q8WZA2 whole entry, looked up): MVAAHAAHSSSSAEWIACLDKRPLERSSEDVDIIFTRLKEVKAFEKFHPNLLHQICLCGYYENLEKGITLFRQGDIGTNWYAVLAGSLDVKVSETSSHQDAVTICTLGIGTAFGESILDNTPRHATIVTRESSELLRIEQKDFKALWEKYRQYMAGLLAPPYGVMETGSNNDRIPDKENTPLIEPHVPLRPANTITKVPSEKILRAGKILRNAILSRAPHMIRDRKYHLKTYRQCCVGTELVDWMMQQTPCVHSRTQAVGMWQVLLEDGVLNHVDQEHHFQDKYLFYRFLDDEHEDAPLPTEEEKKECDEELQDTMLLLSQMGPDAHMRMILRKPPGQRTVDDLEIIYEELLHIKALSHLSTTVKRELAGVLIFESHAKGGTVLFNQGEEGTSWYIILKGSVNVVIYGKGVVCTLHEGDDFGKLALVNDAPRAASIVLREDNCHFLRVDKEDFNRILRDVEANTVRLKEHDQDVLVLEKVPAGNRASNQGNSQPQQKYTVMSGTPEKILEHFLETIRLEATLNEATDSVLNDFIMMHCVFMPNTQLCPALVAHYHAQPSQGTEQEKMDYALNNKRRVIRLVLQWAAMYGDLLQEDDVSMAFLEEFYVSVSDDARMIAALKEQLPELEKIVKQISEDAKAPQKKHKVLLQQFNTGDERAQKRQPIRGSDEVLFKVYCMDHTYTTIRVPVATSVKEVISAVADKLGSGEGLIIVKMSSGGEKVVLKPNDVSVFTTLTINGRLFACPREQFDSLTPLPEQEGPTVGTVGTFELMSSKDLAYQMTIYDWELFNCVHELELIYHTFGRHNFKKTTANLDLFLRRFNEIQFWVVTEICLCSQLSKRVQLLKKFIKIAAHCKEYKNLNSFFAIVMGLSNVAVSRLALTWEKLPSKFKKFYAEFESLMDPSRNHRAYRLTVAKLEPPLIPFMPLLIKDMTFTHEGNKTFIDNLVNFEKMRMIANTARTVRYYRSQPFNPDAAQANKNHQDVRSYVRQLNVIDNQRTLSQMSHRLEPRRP
# [4] = target: Rap guanine nucleotide exchange factor 4 (Homo sapiens) (UniProt Q8WZA2); assay: Confirmatory qHTS for antagonist of cAMP-regulated guanine nucleotide exchange factor 4 (EPAC2) (AID 1645885); note: nearly all actives have a fitted effect of over 25% in size; note: potency is the fitted concentration of half-maximal effect
# [5] = target: Rap guanine nucleotide exchange factor 3 (Homo sapiens) (UniProt O95398); assay: Counterscreen qHTS for agonist of cAMP-regulated guanine nucleotide exchange factor 3 (EPAC1) (AID 1645889); note: nearly all actives have a fitted effect of over 40% in size
# Outline: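 Rap1B–BODIPY-GDP (250 nM) with 50 uM GDP; compounds pin-transferred to 9.74 nM–152 uM final (activator) or from 7.32 nM upwards (inhibitor). Fluorescence Ex/Em 480/540 nm read at 5 and 30 min, then after adding cAMP or buffer, at room temperature.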
SMILES,Potency [1],Potency [2],Potency [3],Potency [4],Potency [5],activation [3],activation [5],outcome [4]
CC1(Cc2ccccc2OC(F)(F)F)C(=O)Nc2ccc(-c3ccsc3)cc21 (stereo not given),42.6 µM (active),inactive,inactive,33.8 µM (active),inactive,–,–,–
CN1/C(=C/C=C/c2n(C)c3cc([N+](=O)[O-])c([N+](=O)[O-])cc3[n+]2C)C(C)(C)c2ccccc21,30.1 µM (active),inactive,inactive,42.6 µM (active),inactive,–,–,–
O=C(NCCS(=O)(=O)N1CCc2ccccc2C1)c1ccccc1,inactive,inactive,inactive,inactive,inactive,–,–,–
O=S(=O)(O)c1ccc(N=NNc2ccc(Br)cc2)cc1,inactive,inactive,inactive,26.9 µM (active),inactive,–,–,–
CC(=O)c1cccc(NC(=O)c2c(-c3ccccc3)c(-c3ccccc3)nn(C)c2=O)c1,inactive,inactive,inactive,inactive,inactive,–,–,–
CCC1=NN(C(=O)c2ccc(Br)cc2)C(O)(c2ccccc2)C1 (stereo not given),inactive,inactive,–,inactive,–,"2.89% [at 17.1 µM, percent relative to cAMP agonist control]",19.8% [at 30.8 µM],–
Cc1ccc(CNC(=O)c2c[nH]n3c(=O)c(Cc4ccc(F)cc4Cl)c(C)nc23)cc1,67.5 µM (active),inactive,inactive,inactive,inactive,–,–,–
CC1CC1c1ccc(/C=C(\C#N)C(=O)Nc2ccc(Cl)cc2)o1 (stereo not given),inactive,inactive,inactive,inactive,inactive,–,–,–
O=CN(c1ccccc1)c1ccc2ccccc2c1,inactive,inactive,–,inactive,–,"1.36% [at 17.1 µM, percent relative to cAMP agonist control]",4.55% [at 30.8 µM],–
O=[N+]([O-])c1ccc(N/N=C2/CCCCC2c2ccccn2)cc1 (stereo not given),inactive,inactive,–,inactive,–,"2.03% [at 17.1 µM, percent relative to cAMP agonist control]",-3.04% [at 30.8 µM],–
COc1cc(CCc2ccccc2)c(C(=O)O)c(O)c1C/C=C(/C)CCC=C(C)C,42.6 µM (active),inactive,inactive,75.7 µM (active),inactive,–,–,–
COc1cc2nc(N3CCNCC3)nc(N)c2cc1OC,inactive,inactive,100 µM (active),67.5 µM (active),inactive,–,–,–
O=C(O)CN1C(=O)/C(=C\c2ccccc2OCc2ccc(Cl)cc2)SC1=S,37.9 µM (active),inactive,inactive,42.6 µM (active),inactive,–,–,–
COc1cccc(C(=O)C(CCC#N)c2ccccc2)c1 (stereo not given),inactive,inactive,inactive,inactive,inactive,–,–,–
COc1ccc(N2CCN(CCCNC(=O)c3ccc4nc(CCc5ccccc5)oc4c3)CC2)cc1,inactive,inactive,inactive,inactive,inactive,–,–,–
CCOc1ccc(CNC(=O)c2ccccc2NC(=O)c2nsc3ccccc23)cc1,inactive,inactive,inactive,–,inactive,–,–,inactive [at 12.7 µM]
CCOC(=O)N1c2ccccc2Sc2ccccc21,inactive,inactive,–,inactive,–,"4.1% [at 17.1 µM, percent relative to cAMP agonist control]",15.6% [at 30.8 µM],–
COc1cccc(CNC(=O)COc2cc3c(c4oc(=O)cc(C)c24)CCC(C)(C)O3)c1,inactive,inactive,inactive,inactive,inactive,–,–,–
CCOc1cc(/C=C2/SC(=S)NC2=O)ccc1OC(=O)c1ccco1,37.9 µM (active),inactive,inactive,16.9 µM (active),inactive,–,–,–
O=C(C1CC1)N1CCN(c2ccc([N+](=O)[O-])cc2-n2cccc2)CC1,inactive,inactive,–,inactive,–,"4.17% [at 17.1 µM, percent relative to cAMP agonist control]",6.18% [at 30.8 µM],–
CCOC(=O)N1CCC2CC1c1cc(-c3cccc(OC)c3)ccc12 (stereo not given),inactive,inactive,inactive,inactive,inactive,–,–,–
Cc1cc(C)cc(OCCSc2nc(-c3ccc(C(C)(C)C)cc3)nc3cc(=O)[nH]n23)c1,67.5 µM (active),inactive,inactive,–,inactive,–,–,inactive [at 12.7 µM]
C=CCN(CC=C)C(=O)COn1nnc2ccc(S(=O)(=O)N3CCOCC3)cc21,inactive,inactive,inactive,inactive,inactive,–,–,–
Cn1cc(C(CO)Cc2ccccc2)c2ccccc21 (stereo not given),inactive,inactive,–,inactive,–,"4.77% [at 17.1 µM, percent relative to cAMP agonist control]",2.04% [at 30.8 µM],–
CCC/C=C/c1ccc(CN2C(CC(C)C)C(=O)N(Cc3cn(CCC4OCCO4)nn3)CCS2(=O)=O)cc1 (stereo not given),37.9 µM (active),inactive,inactive,23.9 µM (active),inactive,–,–,–
O=C1N/C(=N/NC(=O)c2cccc3ccccc23)S/C1=C\c1ccccc1OCc1ccccc1,3.55 µM (active),inactive,–,inactive,–,"0.729% [at 17.1 µM, percent relative to cAMP agonist control]",8.81% [at 30.8 µM],–
